For 18 molecules, Potency and outcome results are on record in PubChem BioAssay (NCATS).

The nature of assay [1]: P-glycoprotein substrates identified in KB-8-5-11 adenocarcinoma cell line, qHTS therapeutic library screen (AID 1346987). Also: nearly all actives have a fitted effect of over 65% in size. Also: potency is read from the fitted curve at half-maximal effect. The gist of the method: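 KB-8-5-11, a colchicine-selected P-gp-overexpressing KB-3-1 subline, was grown without colchicine for the assay. Cells were seeded at 500 cells/well, dosed in concentration-response and incubated 72 h at 37 degree C, 5% CO2. Viability was read by CellTiter-Glo luminescence.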
A general note: In qHTS, concentration-response curves come from the screen itself.

Assay [2] deals with Zika virus NS2B-NS3 protease (linked construct). The assay is described as follows: Confirmatory screen NINDS AMC qHTS for Zika virus inhibitors (AID 1347152). Also: nearly all actives have a fitted effect of over 70% in size. Also: potency is read from the fitted curve at half-maximal effect. The procedure, abridged: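 Concentration-response confirmation used the NINDS linked protease (NS2B hydrophilic domain joined to NS3 protease domain), 1 nM, with a 15-min compound preincubation. Substrate, Nle-KRR-AMC at 10 microM, was read by UV fluorescence before and after 15 min.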

Assay [3] addresses Atrial natriuretic peptide receptor 1 (Homo sapiens) (UniProt P16066). As to the kind of experiment: Natriuretic polypeptide receptor (hNpr1) antagonism - Pilot screen (AID 1347049; calls by dose curve;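 also: agonist-evoked cGMP luminescence read 20 min after hNppA addition; series mostly up to about 58 µM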). The gist of the method:
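HEK293 cells expressing hNpr1 and GloSensor cGMP luciferase, 1500/well, loaded with 2% GloSensor reagent 2 h, compound 30 min at room temperature; luminescence read before and 20 min after 0.1 nM hNppA stimulation.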

The target of assay [4] is Atrial natriuretic peptide receptor 2 (Homo sapiens) (UniProt P20594). As to the kind of experiment: Natriuretic polypeptide receptor (hNpr2) antagonism - Pilot subtype selectivity assay (AID 1347050; calls by dose curve). The gist of the method:
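HEK293 cells expressing hNpr2 and a GloSensor cGMP luciferase sensor, 1500/well, preloaded 2 h with 2% GloSensor reagent, compound 30 min, then 1 nM hNppC for 20 min. Antagonism from luminescence after versus baseline pre-read; LOPAC in 1:5 titrations.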

Assay [5] has as its target Parathyroid hormone/parathyroid hormone-related peptide receptor (Homo sapiens) (UniProt Q03431). As to the kind of experiment: qHTS for PTHR1 Agonists: Optimization Screen against the NCGC LOPAC library (AID 1347079).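 Also: GloSensor cAMP luminescence in HEK-293 GP2 cells expressing human PTHR1 with IBMX.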 The procedure, abridged:
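Agonist readout: GloSensor cAMP luminescence, read after 15 min at room temperature. HEK-293-derived GP2 line carries PTHR1; compounds tested as a titration for 1 hr at 37C in presence of IBMX. M-PTH (1-15) served as control.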

For assay [6], the target named is N-terminal Xaa-Pro-Lys N-methyltransferase 1 (Homo sapiens) (UniProt Q9BV86). As to the kind of experiment: qHTS Assay for Inhibitors of N-terminal methyltransferase 1 (NTMT1): LOPAC validation of the NTMT1 SAHH-coupled ThioGlo3 Assay (AID 1347143).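 Also: SAH from peptide methylation measured as thiol fluorescence via SAHH coupling and ThioGlo3; nearly all actives have a fitted effect of over 70% in size.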 The procedure, abridged: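 Recombinant human NTMT1 (125nM) was pre-incubated 1 min at room temperature with compounds over a concentration range, then a mix of 100uM SAM, 10uM SAHH and 15uM ThioGlo3 (concentrations in added reagent) was added. ThioGlo3 fluorescence (ex 340/em 450nm) after 30 min was normalized to the initial reading.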
Sequence of N-terminal Xaa-Pro-Lys N-methyltransferase 1 (Homo sapiens) (Q9BV86 whole entry, looked up): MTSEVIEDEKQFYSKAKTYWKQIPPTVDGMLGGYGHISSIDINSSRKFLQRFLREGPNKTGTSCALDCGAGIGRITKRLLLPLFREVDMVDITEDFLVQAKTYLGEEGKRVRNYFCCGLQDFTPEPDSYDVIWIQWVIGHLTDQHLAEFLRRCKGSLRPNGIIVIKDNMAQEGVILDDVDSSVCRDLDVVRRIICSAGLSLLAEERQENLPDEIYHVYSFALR

The next assay deals with Furin (Homo sapiens) (UniProt P09958). The assay is described as follows: Furin counterscreen qHTS for Zika virus inhibitors (AID 1347149). Also: nearly all actives have a fitted effect of over 70% in size. Also: potency is read from the fitted curve at half-maximal effect. The gist of the method: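 Fluorogenic cleavage of BOC-RVRR-AMC (2 microM final, Km ~15 µM) was monitored (ex 340, em 450 nm) at 37C after 15 min RT preincubation of 5 nM furin with compounds in HEPES pH 7.0 buffer with CaCl2 and Triton X-100. Percent inhibition was fitted to a 4-parameter Hill curve.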
Sequence of Furin (Homo sapiens) (P09958 whole entry, looked up): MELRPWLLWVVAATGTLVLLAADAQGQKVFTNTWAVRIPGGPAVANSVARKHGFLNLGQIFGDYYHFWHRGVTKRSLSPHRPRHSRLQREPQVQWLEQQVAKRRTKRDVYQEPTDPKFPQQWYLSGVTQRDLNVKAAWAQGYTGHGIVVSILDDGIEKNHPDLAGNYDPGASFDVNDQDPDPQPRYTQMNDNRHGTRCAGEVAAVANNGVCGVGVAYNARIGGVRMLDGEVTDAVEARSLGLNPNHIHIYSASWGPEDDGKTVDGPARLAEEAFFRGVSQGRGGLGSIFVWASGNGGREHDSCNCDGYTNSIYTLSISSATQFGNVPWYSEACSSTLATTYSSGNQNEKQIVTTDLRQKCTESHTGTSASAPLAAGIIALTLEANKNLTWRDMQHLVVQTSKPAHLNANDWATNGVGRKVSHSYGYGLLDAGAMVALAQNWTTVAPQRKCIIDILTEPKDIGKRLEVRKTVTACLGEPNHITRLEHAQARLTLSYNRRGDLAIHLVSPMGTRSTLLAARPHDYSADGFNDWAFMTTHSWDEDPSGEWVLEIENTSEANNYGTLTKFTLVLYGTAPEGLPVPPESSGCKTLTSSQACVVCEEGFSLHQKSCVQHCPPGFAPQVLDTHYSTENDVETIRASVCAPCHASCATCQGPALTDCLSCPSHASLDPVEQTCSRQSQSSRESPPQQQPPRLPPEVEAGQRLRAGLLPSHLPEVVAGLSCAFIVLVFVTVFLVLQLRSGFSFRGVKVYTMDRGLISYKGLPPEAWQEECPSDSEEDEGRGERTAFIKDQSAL

The test system of assay [7] is Zika virus NS2B-NS3 protease (unlinked complex). As to the kind of experiment: Confirmatory screen GU AMC qHTS for Zika virus inhibitors (AID 1347153).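 Also: enzyme at 25 nM with substrate at 10 µM below its Km of 18.3 µM; potency is read from the fitted curve at half-maximal effect; nearly all actives have a fitted effect of over 70% in size.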 The note with it: Recombinant NS2B-NS3 protease, AMC substrate fluorescence. The procedure, abridged:
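Compounds were preincubated 15 min at room temperature with 25 nM noncovalent NS2B-NS3 protease at pH 8.0; AMC substrate added at 10 microM and 15-min fluorescence gain (340/450 nm) converted to percent inhibition, fitted 4-parameter.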

The subject of assay [8] is Zika virus NS2B-NS3 protease (unlinked). The assay is described as follows: Optimization of GU AMC qHTS for Zika virus inhibitors: Unlinked NS2B-NS3 protease assay (AID 1347151). Also: series mostly up to about 52 µM; nearly all actives have a fitted effect of over 80% in size. The procedure, abridged: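 In this qHTS, compounds acted on 25 nM unlinked Zika NS2B–NS3 in pH 8.0 Tris/Tween buffer. Cleavage of an AMC peptide ran 15 min at room temperature, to about 20% conversion.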

Records with an inconclusive call do not appear. Active and inactive are the calls of the source. Unless noted, calls follow the shape of the dose curve; as a rule, active = well fitted curve in the direction sought with a large enough effect; inconclusive = small, poorly fitted or top-dose-only effect, or another doubt; inactive = no such curve, though single readings can be large; an effect the other way counts as inactive or inconclusive.

Sequence of Atrial natriuretic peptide receptor 1 (Homo sapiens) (P16066 whole entry, looked up): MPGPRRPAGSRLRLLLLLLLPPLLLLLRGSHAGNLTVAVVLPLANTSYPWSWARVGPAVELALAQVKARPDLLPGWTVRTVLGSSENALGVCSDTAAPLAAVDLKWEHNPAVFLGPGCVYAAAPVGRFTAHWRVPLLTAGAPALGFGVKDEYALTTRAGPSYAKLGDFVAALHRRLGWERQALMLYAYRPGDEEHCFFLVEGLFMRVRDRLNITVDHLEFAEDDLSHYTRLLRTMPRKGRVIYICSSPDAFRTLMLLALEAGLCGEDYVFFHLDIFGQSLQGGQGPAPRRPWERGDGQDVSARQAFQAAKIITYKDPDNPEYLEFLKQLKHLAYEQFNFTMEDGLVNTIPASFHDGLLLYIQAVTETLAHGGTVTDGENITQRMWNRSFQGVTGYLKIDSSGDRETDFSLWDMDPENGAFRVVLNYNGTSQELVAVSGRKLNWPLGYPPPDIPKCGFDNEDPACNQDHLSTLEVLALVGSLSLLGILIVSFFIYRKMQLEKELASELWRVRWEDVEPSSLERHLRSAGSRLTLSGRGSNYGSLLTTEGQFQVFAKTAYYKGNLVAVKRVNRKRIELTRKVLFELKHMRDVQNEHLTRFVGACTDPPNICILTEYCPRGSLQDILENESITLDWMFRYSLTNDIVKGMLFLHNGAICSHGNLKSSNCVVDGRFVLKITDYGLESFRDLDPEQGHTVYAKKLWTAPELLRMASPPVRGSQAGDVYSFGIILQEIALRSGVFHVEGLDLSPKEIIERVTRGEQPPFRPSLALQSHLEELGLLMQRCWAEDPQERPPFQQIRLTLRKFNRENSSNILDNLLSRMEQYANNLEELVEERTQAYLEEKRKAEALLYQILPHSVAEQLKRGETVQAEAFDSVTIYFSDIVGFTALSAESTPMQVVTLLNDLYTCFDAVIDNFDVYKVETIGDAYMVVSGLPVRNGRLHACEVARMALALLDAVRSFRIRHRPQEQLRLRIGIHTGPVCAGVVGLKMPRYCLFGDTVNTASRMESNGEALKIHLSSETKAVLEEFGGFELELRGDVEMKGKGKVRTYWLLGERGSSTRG
Sequence of Atrial natriuretic peptide receptor 2 (Homo sapiens) (P20594 whole entry, looked up): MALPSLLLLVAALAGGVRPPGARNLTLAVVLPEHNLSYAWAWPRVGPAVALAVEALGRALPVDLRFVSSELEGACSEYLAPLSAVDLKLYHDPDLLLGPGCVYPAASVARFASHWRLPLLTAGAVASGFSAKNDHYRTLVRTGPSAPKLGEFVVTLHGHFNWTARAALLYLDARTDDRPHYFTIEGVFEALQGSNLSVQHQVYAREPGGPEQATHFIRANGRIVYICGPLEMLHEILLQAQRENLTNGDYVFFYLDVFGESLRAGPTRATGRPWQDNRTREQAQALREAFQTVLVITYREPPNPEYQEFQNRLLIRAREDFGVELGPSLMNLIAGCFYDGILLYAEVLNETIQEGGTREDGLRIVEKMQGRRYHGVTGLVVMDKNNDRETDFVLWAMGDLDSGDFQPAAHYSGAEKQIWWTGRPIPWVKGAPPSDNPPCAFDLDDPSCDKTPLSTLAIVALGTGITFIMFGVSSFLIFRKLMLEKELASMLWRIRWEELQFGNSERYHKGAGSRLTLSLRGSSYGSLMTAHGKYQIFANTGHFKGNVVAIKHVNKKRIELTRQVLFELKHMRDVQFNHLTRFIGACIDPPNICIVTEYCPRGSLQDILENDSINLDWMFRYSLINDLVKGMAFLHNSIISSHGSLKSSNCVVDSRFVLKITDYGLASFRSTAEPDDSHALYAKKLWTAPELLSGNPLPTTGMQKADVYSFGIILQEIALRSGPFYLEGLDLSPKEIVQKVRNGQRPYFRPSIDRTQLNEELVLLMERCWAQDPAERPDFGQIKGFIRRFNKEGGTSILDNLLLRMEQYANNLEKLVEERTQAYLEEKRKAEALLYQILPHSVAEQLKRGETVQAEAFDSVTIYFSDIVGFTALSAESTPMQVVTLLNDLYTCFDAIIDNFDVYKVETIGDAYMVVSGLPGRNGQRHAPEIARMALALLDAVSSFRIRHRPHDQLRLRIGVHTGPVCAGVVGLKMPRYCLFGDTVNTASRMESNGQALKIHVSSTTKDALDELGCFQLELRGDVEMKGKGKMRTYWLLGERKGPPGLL
Sequence of Parathyroid hormone/parathyroid hormone-related peptide receptor (Homo sapiens) (Q03431 whole entry, looked up): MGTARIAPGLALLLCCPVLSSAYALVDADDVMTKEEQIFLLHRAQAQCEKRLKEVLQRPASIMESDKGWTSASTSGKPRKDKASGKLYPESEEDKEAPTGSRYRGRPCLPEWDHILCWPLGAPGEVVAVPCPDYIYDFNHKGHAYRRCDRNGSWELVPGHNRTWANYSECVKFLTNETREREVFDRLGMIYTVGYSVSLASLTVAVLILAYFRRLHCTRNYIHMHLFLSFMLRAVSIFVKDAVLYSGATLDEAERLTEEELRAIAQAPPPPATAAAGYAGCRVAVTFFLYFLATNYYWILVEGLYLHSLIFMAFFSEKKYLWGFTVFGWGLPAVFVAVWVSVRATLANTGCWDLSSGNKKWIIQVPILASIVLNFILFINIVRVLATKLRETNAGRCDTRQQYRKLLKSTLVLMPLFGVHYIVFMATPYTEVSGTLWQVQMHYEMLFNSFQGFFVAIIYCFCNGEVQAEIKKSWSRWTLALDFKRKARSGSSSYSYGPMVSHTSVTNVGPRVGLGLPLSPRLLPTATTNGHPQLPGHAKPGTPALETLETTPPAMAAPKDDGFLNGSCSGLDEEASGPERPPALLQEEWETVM

As to `COc1cc2c(cc1OC)CN(C(=O)/C=C/c1c(-c3ccccc3)n(C)c3ncccc13)CC2`, the Potency in assay [1] is 20.6 µM (active).
Same read-out and setting: to `CCCC(=O)O[C@]1(C(=O)COC(=O)CC)[C@@H](C)C[C@H]2[C@@H]3CCC4=CC(=O)C=C[C@]4(C)[C@@]3(F)[C@@H](O)C[C@@]21C` belongs “inactive”; to `CCOC(=O)c1cnn(-c2ccccc2)c1NC(=O)c1cc2nc(-c3ccco3)cc(C(F)(F)Cl)n2n1`, “inactive”.
With `O=C(O)c1ccc(N2C(=O)/C(=C/c3ccc(-c4ccc([N+](=O)[O-])cc4)o3)C=C2c2ccccc2)cc1`, in assay [2], the Potency was 12.4 µM (active).
In the case of `Cc1ccc(O)cc1Nc1ccnc(Nc2cccc(C(N)=O)c2)n1`, the Potency in assay [1] is 23.1 µM (active).
Same read-out and setting: next, `C[C@@H](NC(=O)c1ccc(C#Cc2cccc(F)c2)cn1)C(C)(C)O`: “inactive”; `Clc1ncoc1-c1c[nH]c2ccccc12`: “inactive”.
The same measure, in the same setting: to `CC(C)c1noc(C2CCN(c3ncnc(Nc4ccc(S(C)(=O)=O)cc4F)c3[N+](=O)[O-])CC2)n1` belongs “inactive”.
For `NCCCC(=O)O`, the Potency result in assay [1] and in assay [4] was “inactive” each time. Also, the outcome in [3], in [5] and in [6] was inactive.
Regarding `CC(O)(C(=O)O)C1CCC2(C)C1CCC1(C)C2CCC2C3(C)CCC(O)C(C)(COC4OC(CO)C(O)C(O)C4O)C3CCC21C` (stereo not given), the Potency result (in assay [1]; with Furin (Homo sapiens); in [2]) was “inactive” in each case.
On to `C/C1=C/CCC2=CC(OC2=O)C(C)(C)/C=C/C1=O` (stereo not given), for which the Potency in assay [1] was 3.26 µM (active).
Still for that read-out and setting: next, `C=C(C)C(=O)OC1CC2(C)OC(=CC2=O)C(=C)CC2OC(=O)C(=C)C12` (stereo not given): 10.1 µM (active); `CCCC(Nc1nc(-c2ccc(NC(=O)NCC)c(OC)c2)ncc1C)c1cccnc1` (stereo not given): 1.16 µM (active).
Consider `Cc1ccccc1CNc1ncnc2c1ncn2[C@@H]1O[C@H](CO)[C@@H](O)[C@H]1O`, for which the Potency entry in assay [1] was “inactive”.
The same measure, in the same setting: next, `CC(NC(=O)Cc1cc(F)cc(F)c1)C(=O)NC1C(=O)N(C)c2ccccc2-c2ccccc21` (stereo not given): 14.6 µM (active).
For the molecule `O=C(O)c1ccc(S(=O)(=O)N(Cc2ccc(OC(F)(F)F)cc2)c2ncc(C(F)(F)F)cc2Cl)cc1`, the Potency entry in assay [1] was “inactive”. Besides, the Potency in assay [2] is 49.4 µM (active); in assay [7] it was 44.1 µM (active).
Turning to `CCC(CC)(NC(=O)C(C)C)C(=O)N[C@@H](CCCN=C(N)N)C(=O)NC1(C(=O)NC(c2ccc(F)cc2)c2ccc(F)cc2)CCCC1`, the Potency result (in [1]; in the assay with Furin (Homo sapiens)) was “inactive” in each case. Further, in [8], the molecule was called inactive.
On to `CC#C[C@@H](CC(=O)O)c1ccc(OCc2cccc(-c3ccc(C(F)(F)F)cc3)c2)cc1`, for which the Potency with Furin (Homo sapiens) was 24.1 µM (active); in assay [2], 12.4 µM (active); in assay [7], 13.9 µM (active).
